These results are taken from PubChem BioAssay.

Records with an inconclusive call do not appear. Active and inactive are the calls of the source. Cut-off read from the data, not from the text of the source, unless noted: active = inhibition above about 80%; inactive = the rest.

One may read the inhibition as the relative decrease from the control value, in per cent. By AC50 is commonly meant the midpoint of the concentration-response curve, whichever way the signal moves. One may read the IC50 as the point on the concentration scale where inhibition reaches its midpoint.

The nature of test [1]: growth inhibition of DIPG glioma cells, dose response, cell-based, SU-DIPG-XIII, MIPE4.0, CellTiter-Glo, qHTS (AID 1347061; cut-off not given, nearly all actives have AC50 up to about 37 µM;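 note: cells exposed to compound for 48 hours before readout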). Particulars: SU-DIPG-XIII viability, CellTiter-Glo ATP luminescence. Background: In ATP-based viability assays light output follows the ATP content of the culture.
The nature of test [2]: growth inhibition of DIPG glioma cells, dose response, cell-based, JHH-DIPG-1, MIPE4.0, CellTiter-Glo, qHTS (AID 1347062; cut-off not given, nearly all actives have AC50 up to about 27 µM;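 for AC50: cells exposed to compound for two days before readout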). The note with it: JHH-DIPG-1 viability, CellTiter-Glo ATP luminescence.
A short description of test [3]: growth inhibition of DIPG glioma cells, dose response, cell-based, SU-DIPG-IV, MIPE4.0, CellTiter-Glo, qHTS (AID 1347063; cut-off not given, nearly all actives have AC50 up to about 30 µM;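 note: compound exposure lasted 48 hours before the viability readout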). Particulars: SU-DIPG-IV viability, CellTiter-Glo ATP luminescence.
Test [4] in a line: SU-DIPG-VI glioma cell viability, MIPE4.0 library, CellTiter-Glo luminescence, qHTS (AID 1347066; cut-off not given, nearly all actives have AC50 up to about 30 µM;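 note: cells exposed to compound for 48 hours before readout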). Particulars: CellTiter-Glo ATP luminescence.
Test [5] can be described thus: LFS_MB_P medulloblastoma growth inhibition, cell-based, chromothripsis tumors, cisplatin or BGB combos (AID 1671449).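 Note: cells exposed for 96 hours; 0% = vehicle DMSO and 100% = killing by high DMSO.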 Particulars: LFS_MB_P medulloblastoma cells.
Test [6] is described as follows: HDN33 neuroblastoma growth inhibition, cell-based, chromothripsis tumors, cisplatin or BGB combos (AID 1671450).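 Note: cells exposed to compound for four days; 0% = vehicle DMSO and 100% = cell killing by high DMSO.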 The note with it: HDN33 neuroblastoma cells, stronger effect = higher value.
The nature of test [7]: ICB984 medulloblastoma cell growth inhibition, synergistic combos for chromothripsis tumors, cisplatin or BGB combos (AID 1671451; call rule not given here;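 note: cells exposed for 96 hours before readout; 0% = vehicle DMSO and 100% = killing by high DMSO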). Particulars: ICB984 medulloblastoma cells, drug combinations, stronger effect = higher value.
Test [8] is described as follows: LFS_MB_1R medulloblastoma cell growth inhibition, synergistic combos for chromothripsis tumors, cisplatin or BGB combos (AID 1671452).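 Note: cells exposed for 96 hours before readout.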 The note with it: LFS_MB_1R medulloblastoma cells, stronger effect = higher value.
A short description of test [9]: HTB85 osteosarcoma cell growth inhibition, synergistic combos for chromothripsis tumors, BGB or cisplatin IC20 combos (AID 1671453).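 Note: cells exposed for 96 hours before readout; 0% = vehicle DMSO and 100% = high DMSO killing control.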 Particulars: HTB85 osteosarcoma cells, drug combinations, stronger effect = higher value.
A short description of test [10]: CRL2098 osteosarcoma cell growth inhibition, synergistic combos for chromothripsis tumors, BGB or cisplatin IC20 combos (AID 1671454).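 Note: cells exposed for 96 h before readout; 0% = vehicle DMSO and 100% = killing by high DMSO.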 Particulars: CRL2098 osteosarcoma cells, drug combinations, stronger effect = higher value.
Test [11] is described as follows: HD-MB03 medulloblastoma cell growth inhibition, synergistic combos for chromothripsis tumors, BGB or cisplatin IC20 combos (AID 1671455; in the data active = inhibition above about 83%;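 note: 0% = vehicle DMSO and 100% = high DMSO as cytotoxic control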). Particulars: HD-MB03 medulloblastoma cells, stronger effect = higher value.
Test [12] is described as follows: UWB1.289 ovarian carcinoma cell growth inhibition, synergistic combos for chromothripsis tumors, BGB or cisplatin combos (AID 1671456).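 Note: cells exposed to compound for four days; 0% = vehicle DMSO and 100% = killing by high DMSO.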 The note with it: UWB1.289 ovarian carcinoma cells, stronger effect = higher value.
A short description of test [13]: LFS_MB_2R medulloblastoma cell growth inhibition, synergistic combos for chromothripsis tumors, cisplatin combos (AID 1671457).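 Note: cells exposed to compound for four days before readout.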 Particulars: LFS_MB_2R medulloblastoma cells, stronger effect = higher value.
Test [14] in a line: MDA-MB-436 breast carcinoma cell growth inhibition, synergistic combos for chromothripsis tumors, BGB or cisplatin combos (AID 1671458; call rule not given here;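 note: cells exposed for 96 hours; 0% = vehicle DMSO and 100% = killing by high DMSO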). The note with it: MDA-MB-436 breast carcinoma growth inhibition, drug combinations, stronger effect = higher value.
The nature of test [15]: UWB1.289_BRCA1 ovarian cancer growth, cell-based, BGB or cisplatin combinations (AID 1671459). The note with it: UWB1.289 BRCA1 ovarian carcinoma, drug combinations, stronger effect = higher value.
A short description of test [16]: human astrocyte viability loss, single and combined drugs, cytotoxicity control for chromothriptic childhood tumor combination screen, cell-based, BGB or cisplatin IC20 combos (AID 1671460).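 Note: cells exposed to compounds for 96 hours before viability readout; 0% = vehicle and 100% = killing control.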 Particulars: Human astrocytes, drug combinations, stronger effect = higher value.
Test [17] is described as follows: growth inhibition of BT084 medulloblastoma cells, cell-based, ICGC_MB145, cisplatin and BGB IC40 combos (AID 1671461).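 Note: cells exposed to drugs for 96 hours; 0% = vehicle DMSO and 100% = high DMSO full killing control.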 The note with it: drug combinations, stronger effect = higher value.
The nature of test [18]: growth inhibition of RCMB18 medulloblastoma cells, cell-based, cisplatin and BGB IC40 combos (AID 1671462).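 Note: cells exposed to compound for four days.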 The note with it: stronger effect = higher value.
Test [19] can be described thus: growth inhibition of CRL1545 osteosarcoma cells, cell-based, cisplatin and BGB IC20 combos (AID 1671464).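 Note: cells exposed to compound for 96 hours before readout; 0% = vehicle DMSO and 100% = high DMSO killing control.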 The note with it: stronger effect = higher value.
The nature of test [20]: sensitizers of A549 cells to miR-34 induction, primary screen, imaging, A549 dox-inducible miR-34, nuclei and caspase counts (AID 1347080;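 active = compounds whose cell count with miR-34 switched on is under 0.7 times the count with it off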). The note with it: A549 miR-34 inducible, Hoechst nuclei count, 48 h.
A short description of test [21]: survival rescue of mitochondrial mutant cells in low glucose, primary screen, MELAS cybrids, Rieske KO mouse fibroblasts, CellTiter-Glo (AID 1508586;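 active = mean z-score across replicates of 1.96 or higher in either the MELAS or the Rieske mutant cell line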;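 note: z relative to plate mean and SD of compound and empty wells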).
Test [22] is described as follows: inhibitors of Cryptococcus chitosan production, flow cytometry, Cibacron Brilliant Red staining (AID 1347148; call rule not given here;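 note: compound exposure lasted three days at 37 degrees C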). The note with it: Cryptococcus neoformans chitosan, stronger effect = lower value; at 10 µM unless noted. In general terms: In flow cytometry, cells or beads pass a laser one at a time.
Test [23] is described as follows: SU-DIPG-XXV glioma cell viability, MIPE5.0 library, qHTS (AID 1347068; cut-off not given, nearly all actives have IC50 up to about 30 µM;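 for IC50: cells exposed to compound for 48 hours before viability readout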). Background: Quantitative high-throughput screening tests each substance at several concentrations.
[24] abbreviates: measured here: combination with BGB IC40, at 0.05 µM.
[25] abbreviates: measured here: with BGB IC20 combination, at 0.5 µM.
Where [26] appears, read: measured here: with cisplatin IC20 combination, at 0.5 µM.
Setting [27] is: measured here: combination with cisplatin, at 0.5 µM.
Where [28] appears, read: measured here: combination with cisplatin, at 5 µM.

As to `O=C1CCC[C@@H]2[C@H]3CCCN4CCC[C@@H](CN12)[C@@H]34`, the molecule was called inactive in test [1], in [2], in test [3] and in test [4]. Besides, the inhibition was -20.9% (inactive) in [5] (at 0.5 µM, stronger effect = higher value); -26.5% in [5] (measured here: combination with BGB IC20, at 0.005 µM); -23% in test [5] (measured here: combination with BGB IC40, at 0.005 µM); -17% in test [5] (setting [24]); -27.3% in [5] (measured here: combination with cisplatin, at 0.5 µM, stronger effect = higher value); 64.5% in [5] (measured here: combination with cisplatin, at 5 µM, stronger effect = higher value). Also, the inhibition in [6] (BGB combo, at 5 µM) is 59.7%; in test [6] (at 0.5 µM), 6.84% (inactive); in test [6] (cisplatin combo, at 5 µM), 52.4%; in test [6] (setting [25]), -9.69%; in test [6] (setting [26]) it was 11.1%; in test [6] (single agent, at 5 µM), 48.2%. Also, the inhibition in test [7] (BGB IC20 combo, at 0.005 µM) is 5.19%; in test [7] (BGB IC40 combo, at 0.005 µM) it was 0.771%; in test [7] (BGB IC40 combo, at 0.05 µM), 63.2%; in test [7] (at 0.5 µM), -0.41% (inactive); in [7] (cisplatin combo, at 0.05 µM) it was 61.6%; in test [7] (cisplatin combo, at 0.5 µM), 2.95%. Moreover, the inhibition in [7] (cisplatin combo, at 5 µM) was -10%; in test [7] (measured here: 5 uM single agent, at 5 µM) it was 1.92%; in test [8] (at 0.5 µM), 12.9% (inactive); in test [8] (setting [24]), -3.79%; in test [8] (setting [27]) it was 12.5%; in test [8] (setting [28]), 79.4%. Moreover, the inhibition in [9] (at 0.5 µM) is 0.28% (inactive); in test [9] (measured here: with BGB IC20, at 0.5 µM), 0.562%; in [9] (measured here: with BGB IC20, at 5 µM), 39.5%; in test [9] (measured here: with cisplatin IC20, at 0.5 µM), -4.39%; in [9] (measured here: with cisplatin IC20, at 5 µM), 33.8%; in test [9] (single agent, at 5 µM) it was 15.4%. Further, the inhibition in test [10] (at 0.5 µM) is 11.9% (inactive); in test [10] (measured here: combination with BGB at IC20, at 0.5 µM) it was -8.11%; in test [10] (measured here: combination with cisplatin at IC20, at 0.5 µM) it was 39.2%; in [11] (at 0.5 µM) it was 2.42% (inactive); in [11] (measured here: combo with BGB at IC20, at 0.5 µM) it was 3.91%; in test [11] (measured here: combo with cisplatin at IC20, at 0.5 µM), -1.67%. For the same molecule, the inhibition in [12] (at 0.5 µM) is 2.22% (inactive); in test [12] (measured here: inhibition with BGB combination, at 0.05 µM) it was 4.13%; in test [12] (measured here: inhibition with cisplatin combination, at 0.05 µM), 1.55%; in [13] (at 0.5 µM), 0.58% (inactive); in test [13] (setting [27]), 8.66%; in test [13] (setting [28]), 60.9%. Further, the inhibition was -3.03% (inactive) in [14] (at 0.5 µM); -5.75% in test [14] (measured here: BGB combination, at 0.5 µM); 1.19% in [14] (measured here: BGB combination, at 5 µM); -10.4% in test [14] (measured here: cisplatin combination, at 0.5 µM); 1.01% in [14] (measured here: cisplatin combination, at 5 µM); 24% in [15] (BGB combination, concentration series, at 5 µM). The inhibition was 2.45% (inactive) in test [15] (at 0.5 µM); 16.1% in test [15] (cisplatin combination, concentration series, at 5 µM); 2.72% (inactive) in [16] (at 0.5 µM); 3.13% in test [16] (measured here: combo with BGB IC20, at 0.5 µM); 4.87% in test [16] (measured here: combo with cisplatin IC20, at 0.5 µM); 3.62% (inactive) in [17] (at 0.5 µM). The inhibition was 3.61% in test [17] (cisplatin combination, at 0.5 µM); 62.6% in [17] (cisplatin combination, at 5 µM); -11% in [17] (measured here: BGB IC40 combination 0.05 uM, at 0.05 µM); 75.7% in test [17] (single agent, at 5 µM); -5.51% (inactive) in test [18] (at 0.5 µM); 33.7% in [18] (cisplatin combo, at 5 µM). For the same molecule, the inhibition in test [18] (measured here: BGB IC40 combination, at 0.05 µM) was -15.6%; in test [18] (setting [27]), -27.9%; in test [18] (single agent, at 5 µM), 31.3%; in test [19] (at 0.5 µM), 8.42% (inactive); in [19] (setting [25]), -16.4%; in [19] (setting [26]) it was 19.6%. Besides, the inhibition was -32.9% in test [19] (single agent, at 0.05 µM) and -58% in [19] (single agent, at 5 µM).

`C=CCO/N=C(/C[C@H]1O[C@@H]2O[C@]3(C)CC[C@H]4[C@H](C)CC[C@@H]([C@H]1C)[C@@]24OO3)[C@H]1O[C@@H]2O[C@]3(C)CC[C@H]4[C@H](C)CC[C@@H]([C@H]1C)[C@@]24OO3`: in test [3], the concentration at half-maximal activity (AC50) is 0.209 µM (active).

For the molecule `O=[N+]([O-])c1ncc[nH]1`, the molecule was classed as inactive in test [1], in test [2], in test [3] and in test [4]. Besides, the figures for the fold change in test [20] (stronger effect = lower value) and in [20] (measured here: relative caspase fold change +Dox/-Dox) were 0.87 (inactive) and 0.789, respectively. Besides, the cell count was 7870 in [20] (measured here: total cells with miR-34 induction, stronger effect = lower value) and 9040 in [20] (measured here: total cells without miR-34 induction). Also, the z-score in test [21] (MELAS cybrid survival, CellTiter-Glo 48 h, stronger effect = higher value) is -0.216 (inactive); in test [21] (Rieske KO mouse fibroblast survival, CellTiter-Glo 72 h), 0.743.

In the case of `CC1=C(CC/C(C)=C/CCC2=CCC(C3=CC(=O)OC3O)OC2O)C(C)(C)CCC1` (stereo not given), the molecule was classed as inactive in test [1], in test [2], in test [3] and in [4]. Besides, the fold fluorescence in test [22] was 4.39 [at 120 µM] (inactive).

Take `CC1(N2CCC(n3c([C@@H]4CCCNC4)nc4ccccc43)CC2)CCCCCCC1`: in test [1], the call was inactive. In addition, the half-maximal activity concentration (AC50) in [2] is 14.8 µM (active). Also, in [23], the IC50 is 20.9 µM (active).

Take `C[C@]12CC[C@H]3[C@@H](CCC4=CC(=O)CC[C@@H]43)[C@@H]1CC[C@@H]2OC(=O)CCc1ccccc1`: the molecule was classed as inactive in test [1], in test [2], in test [3], in [4] and in [23].

`C[C@@H]1[C@H](O)[C@@H](C)C=CC=CCCC=CC=CC=CC=C[C@H](O[C@H]2O[C@@H](C)[C@H](O)[C@@H](N)[C@H]2O)CC2O[C@](O)(C[C@@H](O)[C@H](O)CC[C@@H](O)C[C@@H](O)C[C@@H](O)CC(=O)O[C@H]1C)C[C@H](O)[C@H]2C(=O)O`: the result in test [1], in test [2], in [3] and in test [4] was inactive.
